# In the supplement of paper PMC13380429:
# Columns and labels:
# [1] = test system: Vero E6 infected with SARS-CoV-2; assay: morphology score (similarity to uninfected cells); higher = more like uninfected cells; details: 24 h
# [2] = test system: Vero E6 infected with SARS-CoV-2; assay: SARS-CoV-2 infection rate relative to infected DMSO; higher = more infection, active = 60 or less; details: 24 h
Compound,morphology score [1],SARS-CoV-2 infection rate [2]
O=C(O)c1ccc2nc(-c3cc(Cl)cc(Cl)c3)oc2c1 [tafamidis-meglumine] (10 µM),0.242,90.5% (inactive)
CC(=N)NCc1cccc(CN)c1 (10 µM),-0.0209,107% (inactive)
Oc1cc(O)cc(O)c1 [phloroglucin] (10 µM),-0.0825,114% (inactive)
CC[C@H](C)[C@@H]([C@@H](CC(=O)N1CCC[C@H]1[C@H](OC)[C@@H](C)C(=O)N[C@@H](Cc1ccccc1)c1nccs1)OC)N(C)C(=O)[C@@H](NC(=O)[C@H](C(C)C)N(C)C)C(C)C [dolastatin-10] (0.833333 µM),0.0156,106% (inactive)
O=C(CCc1ccc(O)cc1)c1c(O)cc(O)cc1O [phloretin] (10 µM),0.241,104% (inactive)
COc1cc(/C=C2\CCC/C(=C\c3ccc(O)c(OC)c3)C2=O)ccc1O [cyclovalone] (10 µM),0.0684,93% (inactive)
Nc1ccn([C@@H]2O[C@H](CO)[C@@H](O)[C@@H]2O)c(=O)n1 [cytarabine] (0.833333 µM),0.0731,97% (inactive)
Nc1ncnc2c1ncn2[C@@H]1O[C@H](COP(=O)(O)OP(=O)(O)OP(=O)(O)O)[C@@H](O)[C@H]1O (10 µM),-0.0072,99.5% (inactive)
O=C(Nc1ccccc1Br)N[C@@H]1CCN(c2ccc(C(F)(F)F)cn2)C1 (10 µM),0.0714,94.5% (inactive)
COc1cc2c(cc1OC)CN(C(=O)[C@@H](NCc1ccncc1)C(C)(C)C)CC2 (10 µM),-0.115,105% (inactive)
COc1cc(Nc2nc3ccccc3nc2NS(=O)(=O)c2ccc(NC(=O)c3ccc(C)c(OC)c3)cc2)cc(OC)c1 (10 µM),0.0476,119% (inactive)
CC1(C)OC[C@@H](COC(=O)CCc2ccc(OC[C@@H](O)CNCCNC(=O)N3CCOCC3)cc2)O1 [landiolol] (10 µM),-0.108,113% (inactive)
C=C[C@H]1CN2CC[C@H]1C[C@@H]2[C@@H](O)c1ccnc2ccc(OC)cc12 [quinidine] (10 µM),0.155,108% (inactive)
CC(C)(C)Nc1nc(Nc2ccc(C(N)=O)cc2)cc(N)c1C#N (0.833333 µM),0.029,106% (inactive)
Nc1ncnc2c1ncn2[C@@H]1O[C@H](CO)[C@@H](O)[C@H]1O [adenosine] (10 µM),0.0109,109% (inactive)
CCOC(=O)C1=C[C@@H](OC(CC)CC)[C@H](NC(C)=O)[C@@H](N)C1 [oseltamivir-phosphate] (10 µM),0.239,85.5% (inactive)
c1ccc(CNCc2ccc(CN3CCCNCCNCCCNCC3)cc2)nc1 (10 µM),0.129,100% (inactive)
Cc1onc(-c2ccccc2Cl)c1C(=O)N[C@@H]1C(=O)N2[C@@H]1SC(C)(C)[C@@H]2C(=O)O [cloxacillin] (10 µM),0.00481,99.5% (inactive)
NC(=O)C1=CN([C@@H]2O[C@H](COP(=O)(O)OP(=O)(O)OC[C@H]3O[C@@H](n4cnc5c(N)ncnc54)[C@H](O)[C@@H]3O)[C@@H](O)[C@H]2O)C=CC1 [coenzyme-I] (10 µM),0.00507,103% (inactive)
N[C@@H](Cc1ccc(O)cc1)C(=O)O [plovamer-acetate] (10 µM),0.0812,108% (inactive)
N=C(C[C@@H](O)COc1ccccc1-c1ccccc1)N1CCCCC1 (10 µM),0.0845,104% (inactive)
CN[C@@H](C)[C@H]1[C@H](O)C[C@@]2(C)[C@@H]3CC[C@H]4C(C)(C)[C@@H](NC)CC[C@@]45C[C@@]35CC[C@]12C [cyclovirobuxin-D] (10 µM),0.331,97% (inactive)
O=c1n(CCCN2CCN(c3cccc(Cl)c3)CC2)nc2ccccn12 [trazodone] (10 µM),-0.132,116% (inactive)
CC1Sc2c(C(=O)O)c(=O)c3cc(F)c(N4CCNCC4)cc3n21 (centres undefined) [ulifloxacin] (10 µM),-0.0402,106% (inactive)
Cc1ccc(C(=O)c2ccc(CC(=O)O)n2C)cc1 [tolmetin] (10 µM),0.0813,106% (inactive)
Cc1cnc(C(=O)NCCc2ccc(S(=O)(=O)NC(=O)NC3CCCCC3)cc2)cn1 [glipizide] (10 µM),0.218,96% (inactive)

Compound,morphology score [1],SARS-CoV-2 infection rate [2]
CC[C@]1(O)C[C@@H]2CN(CCc3c([nH]c4ccccc34)[C@@](C(=O)OC)(c3cc4c(cc3OC)N(C)[C@H]3[C@@](O)(C(N)=O)[C@H](O)[C@]5(CC)C=CCN6CC[C@]43[C@@H]65)C2)C1 [vindesine] (10 µM),-0.107,103% (inactive)
CN(C)CCCN1c2ccccc2CCc2ccccc21 [imipramine] (10 µM),-0.0385,92.5% (inactive)
COCC(=O)O[C@]1(CCN(C)CCCc2nc3ccccc3[nH]2)CCc2cc(F)ccc2[C@@H]1C(C)C [mibefradil] (10 µM),0.79,17.5% (active)
CS(=O)(=O)c1cc(F)cc2c3c(n(Cc4ccc(Cl)cc4)c12)[C@@H](CC(=O)O)CC3 [laropiprant] (10 µM),0.0115,106% (inactive)
O=S(=O)(c1cccc2c(O)nccc12)N1CCCNCC1 [hydroxyfasudil] (10 µM),0.355,108% (inactive)
C/C=C(/C)C(=O)O[C@H]1[C@H](OC(C)=O)[C@@]2(CO)C(CC1(C)C)C1=CCC3[C@@]4(C)CCC(O[C@@H]5O[C@H](C(=O)O)[C@@H](O[C@@H]6O[C@H](CO)[C@@H](O)[C@H](O)[C@H]6O)[C@H](O)[C@H]5O[C@@H]5O[C@H](CO)[C@@H](O)[C@H](O)[C@H]5O)[C@](C)(CO)C4CC[C@@]3(C)[C@]1(C)C[C@H]2O.C/C=C(\C)C(=O)O[C@H]1[C@H](OC(C)=O)[C@@]2(CO)C(CC1(C)C)C1=CCC3[C@@]4(C)CCC(O[C@@H]5O[C@H](C(=O)O)[C@@H](O[C@@H]6O[C@H](CO)[C@@H](O)[C@H](O)[C@H]6O)[C@H](O)[C@H]5O[C@@H]5O[C@H](CO)[C@@H](O)[C@H](O)[C@H]5O)[C@](C)(CO)C4CC[C@@]3(C)[C@]1(C)C[C@H]2O (some centres undefined) [escin] (0.833333 µM),-0.0809,118% (inactive)
Nc1c(-c2cccc(C(F)(F)F)c2)nsc1C(=O)O [amflutizole] (10 µM),0.00564,108% (inactive)
Cc1ccc2c(c1)c1c3n2CCNC3CCC1 (centres undefined) [pirlindole] (10 µM),0.0112,106% (inactive)
NC1(Cc2ccc(Cl)cc2)CCN(c2ncnc3[nH]ccc23)CC1 (0.833333 µM),0.535,99.5% (inactive)
CC[C@H](C)[C@H](N)C1=N[C@H](C(=O)N[C@@H](CC(C)C)C(=O)N[C@H](CCC(=O)O)C(=O)N[C@H](C(=O)N[C@H]2CCCCNC(=O)[C@H](CC(N)=O)NC(=O)[C@@H](CC(=O)O)NC(=O)[C@H](Cc3cnc[nH]3)NC(=O)[C@@H](Cc3ccccc3)NC(=O)[C@H]([C@@H](C)CC)NC(=O)[C@@H](CCCN)NC2=O)[C@@H](C)CC)CS1 [bacitracin] (10 µM),-0.109,112% (inactive)
CCN(CC)C(=O)c1ccc(C2=CC3(CCNCC3)Oc3cccc(O)c32)cc1 (10 µM),0.006,122% (inactive)
Cc1ccc(C[N+](C)(C)C)o1 [5-methylfurmethiodide] (10 µM),-0.123,117% (inactive)
O=C1c2ccccc2-n2c1nc1ccccc1c2=O [tryptanthrin] (10 µM),0.145,96% (inactive)
NC(=O)NC1NC(=O)NC1=O (centres undefined) [allantoin] (10 µM),-0.0426,104% (inactive)
C=CC(=O)Nc1cccc(Oc2nc(Nc3ccc(N4CCN(C)CC4)cc3)nc3ccsc23)c1 [olmutinib] (0.833333 µM),-0.0965,94.5% (inactive)
Nc1cc(F)ccc1NC(=O)/C=C/c1cnn(C/C=C/c2ccccc2)c1 (0.833333 µM),-0.0979,109% (inactive)
CC[C@@H]([C@H](C)O)n1ncn(-c2ccc(N3CCN(c4ccc(OC[C@@H]5CO[C@@](Cn6cncn6)(c6ccc(F)cc6F)C5)cc4)CC3)cc2)c1=O [posaconazole] (0.833333 µM),0.204,102% (inactive)
CCCCCC(C)N (centres undefined) [tuaminoheptane] (10 µM),-0.092,109% (inactive)
CCCC(=O)O [sodium-butyrate] (10 µM),0.0558,110% (inactive)
COc1ccc(CCN(C)CCCN2CCc3cc(OC)c(OC)cc3CC2=O)cc1OC [zatebradine] (10 µM),-0.00282,112% (inactive)
O=C(C[S+]([O-])Cc1ccco1)NC/C=C\COc1cc(CN2CCCCC2)ccn1 (centres undefined) [lafutidine] (10 µM),0.0534,94% (inactive)
Cc1c(-c2ccc(O)cc2)n(Cc2ccc(OCCN3CCCCCC3)cc2)c2ccc(O)cc12 [bazedoxifene] (0.833333 µM),0.201,101% (inactive)
C[C@]12CC[C@@H]3c4ccc(O)cc4CC[C@H]3[C@@H]1C[C@@H](O)[C@@H]2O [estriol] (10 µM),-0.0117,108% (inactive)
CC(=O)Nc1ccc(C(=O)NC(C)(C)C)cc1 (10 µM),0.0601,106% (inactive)
O=C(Oc1ccc(Br)cc1)N1CCN2CCC1CC2 (10 µM),0.273,92% (inactive)
CCCc1nc(C(C)(C)O)c(C(=O)OCc2oc(=O)oc2C)n1Cc1ccc(-c2ccccc2-c2nnn[nH]2)cc1 [olmesartan-medoxomil] (10 µM),-0.0296,116% (inactive)
